# Data: PubChem BioAssay (EPA / NIEHS)
# Records with an inconclusive call do not appear. Calls of active or inactive are those of the source. How the source made its calls: active means hit-call score of the fitted dose curve at least 0.9, where 1 is the maximum; inconclusive means response in the unintended direction; inactive means score below 0.9.
# Molecular target: human Retinoic Acid Receptor gamma (RARg), RARG (gene 5916) (UniProt P13631)
# Assay: ATG_RARg_TRANS: Attagene TRANS-FACTORIAL HepG2 Assay for human Retinoic Acid Receptor gamma (RARg) (AID 2283009);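 on AC50: AC50 is for reporter induction above DMSO meaning RARg activation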
# Experimental: ATG_TRANS is a cell-based, multiplexed-readout assay that uses HepG2, a human liver cell line, with measurements taken at 24 hours after chemical dosing in a 24-well plate.ATG_RARg_TRANS is one of 30 assay component(s) measured or calculated from the ATG_TRANS assay. It is designed to make measurements of mRNA induction, a form of inducible reporter, as detected with fluorescence intensity signals by Reverse transcription polymerase chain reaction (RT-PCR) and Capillary electrophoresis technology.Data from the assay component ATG_RARg_TRANS was analyzed into 1 assay endpoint. This assay endpoint, ATG_RARg_TRANS, was analyzed in the positive analysis fitting direction relative to DMSO as the negative control and baseline of activity. Using a type of inducible reporter, measures of mRNA for gain-of-signal activity can be used to understand the reporter gene at the transcription factor-level as they relate to the gene RARG. Furthermore, this assay endpoint can be referred to as a primary readout, because this assay has produced multiple assay endpoints where this one serves a reporter gene function. To generalize the intended target to other relatable targets, this assay endpoint is annotated to the nuclear receptor intended target family, where the subfamily is non-steroidal.
# Human liver HepG2 cells are transiently transfected with multiple reporter transcription units (MRTUs) in 6-well plates using FuGene 6 reagent (Roche; 3 ml FuGene/1 mg DNA). The MRTU constructs are regulated by a cis-regulating element (promoter). […] A major difference between the CIS and TRANS system is that in CIS activities of endogenous TFs are measured, whereas the TRANS assay evaluates changes in activities of exogenous, chimeric NR-Gal4 proteins. […] At the end of 24 hour incubation, total RNA was isolated using TriZol reagent (Invitrogen). The isolated RNA is then reverse-transcribed using oligo(dT) primer and Mo-MLV reverse transcriptase (Invitrogen) with DNAse I (Ambion) treatment for 30 min. The one-tenth of the produced cDNA was amplified by PCR using Taq DNA polymerase (Invitrogen) and two reporter sequence-specific primers. The PCR products were fluorescently labeled by primer extension with 6-arboxyfluorescein (6-FAM) 5'-labeled reporter sequence-specific primer (2 min at 95 C, 20 s at 68 C and 10 min at 72 C) and these products were digested with 5U of HpaI (New England Biolabs) for 2h at 37 C. […] The raw capillary electrophoresis data was processed using Attagraph software (Attagene).
# Sequence of human Retinoic Acid Receptor gamma (RARg), RARG (gene 5916) (P13631 whole entry, looked up): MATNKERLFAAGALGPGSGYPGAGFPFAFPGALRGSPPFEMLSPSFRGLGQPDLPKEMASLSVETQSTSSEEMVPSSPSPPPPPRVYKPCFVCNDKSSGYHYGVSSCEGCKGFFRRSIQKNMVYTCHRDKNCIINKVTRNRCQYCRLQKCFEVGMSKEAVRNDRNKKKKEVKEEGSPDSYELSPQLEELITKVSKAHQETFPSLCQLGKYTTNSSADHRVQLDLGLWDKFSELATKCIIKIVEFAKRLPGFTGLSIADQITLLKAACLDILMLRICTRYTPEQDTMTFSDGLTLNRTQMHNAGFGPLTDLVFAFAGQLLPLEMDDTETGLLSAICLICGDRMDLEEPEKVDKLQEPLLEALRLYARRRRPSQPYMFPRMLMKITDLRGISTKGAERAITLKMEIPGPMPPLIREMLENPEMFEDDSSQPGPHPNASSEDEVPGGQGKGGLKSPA
Compound,outcome,AC50
O=C(CCl)NCO,inactive,–
CN(C)c1ccc(N=O)cc1,inactive,–
CC(C=O)Cc1ccc2c(c1)OCO2 (stereo not given),inactive,–
COc1ccccc1N,inactive,–
OC[P+](CO)(CO)CO,inactive,–
OC(Cc1ccccc1Cl)(Cn1cncn1)C1(Cl)CC1 (stereo not given),inactive,–
Cc1ccc2nc3sc(=O)sc3nc2c1,–,17.7 µM (active)
Cc1cc(C(C)(C)c2ccc(O)c(C)c2)ccc1O,inactive,–
C=CC(Cl)CCl (stereo not given),inactive,–
NC(=O)c1ccc(N)nc1,inactive,–
O=S1(=O)OC(c2cc(Br)c(O)c(Br)c2)(c2cc(Br)c(O)c(Br)c2)c2ccccc21,inactive,–
Nc1ccc(N)cc1,inactive,–
CC(C)[C@@H](Nc1ccc(C(F)(F)F)cc1Cl)C(=O)OC(C#N)c1cccc(Oc2ccccc2)c1 (stereo not given in full),inactive,–
COc1ccc([N+](=O)[O-])cc1O,inactive,–
COC(F)(C(F)(F)C(F)(F)F)C(F)(C(F)(F)F)C(F)(F)F (stereo not given),inactive,–
OC[C@@H](O)[C@H]1O[C@@H]2O[C@H](C(Cl)(Cl)Cl)O[C@@H]2[C@H]1O,inactive,–
CCOP(=O)(OCC)SCCSCC,inactive,–
OC(Cc1ccccc1Cl)(Cn1[nH]cnc1=S)C1(Cl)CC1 (stereo not given),inactive,–
O=C(Cc1ccccc1)OCCc1ccccc1,inactive,–
CCC[N+](CCC)(CCC)CCC,inactive,–

Compound,outcome,AC50
CC(C)(c1ccc(O)c(-c2ccccc2)c1)c1ccc(O)c(-c2ccccc2)c1,inactive,–
CN(N=O)C(N)=O,inactive,–
C=CCOC(N)=O,inactive,–
CN(C1CCCCC1)C1CCCCC1,inactive,–
Cl[C@H]1OCCO[C@@H]1Cl,inactive,–
CCOCn1c(-c2ccc(Cl)cc2)c(C#N)c(Br)c1C(F)(F)F,inactive,–
COCC(=O)N(c1c(C)cccc1C)[C@H](C)C(=O)OC,inactive,–
Nc1c(Oc2ccccc2)cc(O)c2c1C(=O)c1ccccc1C2=O,inactive,–
Cc1c([N+](=O)[O-])c(C)c([N+](=O)[O-])c(C(C)(C)C)c1[N+](=O)[O-],inactive,–
c1csc(-c2ccc(-c3cccs3)s2)c1,inactive,–
CC(c1ccc(O)cc1)c1ccc(O)cc1,inactive,–
CCNc1nc(NCC)nc(SC)n1,inactive,–
CCCCOC(C)=O,inactive,–
OCCCCO,inactive,–
O=C(NC(=O)c1c(F)cccc1F)Nc1cc(Cl)c(OC(F)(F)C(F)C(F)(F)F)cc1Cl (stereo not given),inactive,–
O=C(O)C1(c2ccc3c(c2)OC[C@H](Cc2ccc(-c4ccccc4)cc2)[C@H]3O)CCCC1,inactive,–
CC(O)(CS(=O)(=O)c1ccc(F)cc1)C(=O)Nc1ccc(C#N)c(C(F)(F)F)c1 (stereo not given),inactive,–
C[As+](C)(C)CC(=O)[O-],inactive,–
C[CH2][Hg][S]c1ccccc1C(=O)O,inactive,–
C#CCOC(=O)/C=C(C)/C=C/CC(C)CCCC(C)C (stereo not given),inactive,–
